In the supplement of paper PMC8728848:
The sample as a whole holds a higher share of the strongest signals than the screen did.

Assays:
Test in all cases: glycan array binding signal (z-score within array); higher = stronger binding
Settings in all cases: glycan notation: IUPAC condensed, linker removed
[1] = target: Gal6P(b1-4)GlcNAc
How it was run: (§1)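 Glycan array binding is given as a within-array Z-score, which can be read as non-binding when negative. The arrays, 3228 of them, came from the Consortium for Functional Glycomics database and were retained only where the protein sequence was available. Z-scores were averaged across arrays of the same protein sequence at different concentrations or buffers and across linkers.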

[2] = target: GalNAc(b1-3)GlcNAc
How it was run: as §1

[3] = target: GalNAc(b1-4)GlcNAc(b1-2)Man(a1-3)[GalNAc(b1-4)GlcNAc(b1-2)Man(a1-6)]Man(b1-4)GlcNAc(b1-4)GlcNAc
How it was run: as §1

[4] = target: GalNAc(b1-6)GalNAc
How it was run: as §1

[5] = target: GalNAc3S(b1-4)GlcNAc3S
How it was run: as §1

[6] = target: GlcA(b1-6)Gal
How it was run: as §1

[7] = target: GlcA3S(b1-3)Gal(b1-4)GlcNAc(b1-2)Man
How it was run: as §1

[8] = target: GlcNAc(a1-4)Gal(b1-4)GlcNAc
How it was run: as §1

[9] = target: GlcNAc(b1-3)Gal(b1-3)GalNAc
How it was run: as §1

[10] = target: GlcNAc(b1-3)Gal(b1-4)GlcNAc(b1-2)Man(a1-3)[GlcNAc(b1-3)Gal(b1-4)GlcNAc(b1-2)Man(a1-6)]Man(b1-4)GlcNAc(b1-4)[Fuc(a1-6)]GlcNAc
How it was run: as §1

[11] = target: GlcNAc(b1-3)Gal(b1-4)GlcNAc(b1-3)Gal(b1-4)GlcNAc(b1-2)[GlcNAc(b1-3)Gal(b1-4)GlcNAc(b1-3)Gal(b1-4)GlcNAc(b1-6)]Man(a1-6)[GlcNAc(b1-3)Gal(b1-4)GlcNAc(b1-3)Gal(b1-4)GlcNAc(b1-2)Man(a1-3)]Man(b1-4)GlcNAc(b1-4)[Fuc(a1-6)]GlcNAc
How it was run: as §1

[12] = target: GlcNAc(b1-3)Gal(b1-4)GlcNAc(b1-3)Gal(b1-4)GlcNAc(b1-3)Gal(b1-4)GlcNAc(b1-2)Man(a1-3)[GlcNAc(b1-3)Gal(b1-4)GlcNAc(b1-3)Gal(b1-4)GlcNAc(b1-3)Gal(b1-4)GlcNAc(b1-2)Man(a1-6)]Man(b1-4)GlcNAc(b1-4)[Fuc(a1-6)]GlcNAc
How it was run: as §1

[13] = target: GlcNAc(b1-3)[GlcNAc(b1-4)][GlcNAc(b1-6)]GlcNAc
How it was run: as §1

[14] = target: GlcNAc(b1-3)[GlcNAc(b1-6)]GalNAc
How it was run: as §1

[15] = target: Kdn(a2-6)Gal(b1-4)GlcNAc
How it was run: as §1

[16] = target: Man(a1-3)[Man(a1-6)]Man
How it was run: as §1

[17] = target: Neu5Ac(a2-3)Gal(b1-3)GalNAc6S
How it was run: as §1

[18] = target: Neu5Ac(a2-3)Gal(b1-4)GlcNAc(b1-3)Gal(b1-4)GlcNAc(b1-3)Gal(b1-4)GlcNAc(b1-2)Man(a1-3)[Neu5Ac(a2-3)Gal(b1-4)GlcNAc(b1-3)Gal(b1-4)GlcNAc(b1-3)Gal(b1-4)GlcNAc(b1-2)Man(a1-6)]GalNAc
How it was run: as §1

[19] = target: Neu5Ac(a2-3)Gal(b1-4)GlcNAc(b1-6)[Neu5Ac(a2-3)Gal(b1-3)]GalNAc
How it was run: as §1

[20] = target: Neu5Ac(a2-3)Gal(b1-4)[Fuc(a1-3)]GlcNAc(b1-6)[Gal(b1-3)]GalNAc
How it was run: as §1

[21] = target: Neu5Ac(a2-3)[GalNAc(b1-4)]Gal(b1-4)Glc
How it was run: as §1

[22] = target: Neu5Ac(a2-6)Gal(b1-4)GlcNAc(b1-2)Man(a1-6)[GlcNAc(b1-2)Man(a1-3)]Man(b1-4)GlcNAc(b1-4)GlcNAc
How it was run: as §1

[23] = target: Neu5Ac(a2-6)Gal(b1-4)GlcNAc(b1-3)Gal(b1-4)GlcNAc(b1-3)Gal(b1-4)GlcNAc(b1-2)Man(a1-3)[Neu5Ac(a2-6)Gal(b1-4)GlcNAc(b1-3)Gal(b1-4)GlcNAc(b1-3)Gal(b1-4)GlcNAc(b1-2)Man(a1-6)]GalNAc
How it was run: as §1

[24] = target: Neu5Ac(a2-6)Gal(b1-4)GlcNAc(b1-3)Gal(b1-4)GlcNAc(b1-3)GalNAc
How it was run: as §1

[25] = target: Neu5Ac(a2-6)GalNAc
How it was run: as §1

[26] = target: Neu5Ac(a2-6)GalNAc(b1-4)GlcNAc6S
How it was run: as §1

[27] = target: Neu5Ac(a2-8)Neu5Ac(a2-8)Neu5Ac
How it was run: as §1

[28] = target: Neu5Gc(a2-3)Gal(b1-3)GlcNAc
How it was run: as §1

[29] = target: Neu5Gc(a2-3)Gal(b1-4)GlcNAc(b1-3)Gal(b1-4)GlcNAc(b1-2)Man(a1-3)[Neu5Gc(a2-3)Gal(b1-4)GlcNAc(b1-3)Gal(b1-4)GlcNAc(b1-2)Man(a1-6)]Man(b1-4)GlcNAc(b1-4)GlcNAc
How it was run: as §1

B1: AFL5 (Aspergillus fumigatus), Q4WB00 (protein)
chain: MDNFMEMTKKLGHQPELLRLRALDATYDDALEGKLVVAPLDMSEPGKKILDSGTADGTWLRNVRSKQSVPHDYYGSDVEGELFPKDPDGITYFAHSFKDPWPQQYLGFFDLVHIRGSLAGSAPEGPAPVIQNLTTLLKPGGWVQLMEMNAFSPPPNGPAMTDFAKMASEMFTGIGVGDFANNNKSMLEDAGLKNVQEKRVIVNLGKKAKPELHDQSIHGVTGPIVPLTSVARTVKSSFTGEQLDALPARVKEELETEGGQVEMIIAFGQKA
glycan array binding signal (z-score) [1]: -0.398
glycan array binding signal (z-score) [2]: -0.465
glycan array binding signal (z-score) [3]: 0.619
glycan array binding signal (z-score) [4]: -0.013
glycan array binding signal (z-score) [5]: -0.187
glycan array binding signal (z-score) [6]: -0.217
glycan array binding signal (z-score) [7]: 0.082
glycan array binding signal (z-score) [8]: -0.335
glycan array binding signal (z-score) [9]: 0.205
glycan array binding signal (z-score) [10]: 0.456
glycan array binding signal (z-score) [11]: 1.94
glycan array binding signal (z-score) [12]: 1.47
glycan array binding signal (z-score) [13]: -0.493
glycan array binding signal (z-score) [14]: -0.216
glycan array binding signal (z-score) [15]: 0.092
glycan array binding signal (z-score) [16]: 0.203
glycan array binding signal (z-score) [17]: -0.456
glycan array binding signal (z-score) [18]: 2.14
glycan array binding signal (z-score) [19]: -0.74
glycan array binding signal (z-score) [20]: 0.716
glycan array binding signal (z-score) [21]: -0.53
glycan array binding signal (z-score) [22]: -0.146
glycan array binding signal (z-score) [23]: 2.17
glycan array binding signal (z-score) [24]: -0.298
glycan array binding signal (z-score) [25]: -0.731
glycan array binding signal (z-score) [26]: 0.024
glycan array binding signal (z-score) [27]: 0.079
glycan array binding signal (z-score) [28]: -0.526
glycan array binding signal (z-score) [29]: 0.635
